This passage reports composite z-score and z-score results from PubChem BioAssay.

The test system of assay [1] is PRMT1 (protein arginine N-methyltransferase 1). Briefly: small molecules binding arginine methyltransferase PRMT1 – biochemical, small-molecule microarray, 635 nm fluorescence, primary screen (AID 1088).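 Also: binding of Prmt1 protein to compounds spotted on small-molecule microarray slides.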 Particulars: higher = more signal.
Assay [2] is described as follows: growth effects on S. cerevisiae YJM789 – YJM789 clinical isolate, OD600, 24 h, basal, primary screen (AID 1089).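 Also: growth of clinical yeast isolate S. cerevisiae YJM 789 seeded 1000 cells per well; test concentration not given here.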 Particulars: higher = more signal, called active from +8 up or from −8 down.
Assay [3] in a line: S. pombe growth modifiers, basal conditions – strain 972, OD600, 24 h, no modulator, primary screen (AID 1090).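 Also: basal condition with compound alone and no growth modifier present; test concentration not given here.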 Particulars: S. pombe 972 growth, higher = more signal, called active from +8 up or from −8 down.
Assay [4] is described as follows: budding yeast growth modifiers under rapamycin – strain BY4716, OD600, 96 h, primary screen (AID 1091). Also: test concentration not given here. Conditions: S. cerevisiae BY4716 + rapamycin, higher = more signal, called active from +8 up or from −8 down.
Assay [5] deals with Torsin-1A-interacting protein 2 (Homo sapiens) (UniProt Q8NFQ8). Briefly: small molecules binding lysate-expressed LULL1 – cell lysate, human LULL1 lysate, 635/667 nm fluorescence, primary screen (AID 1092).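 Also: probe is lysate of COS7 cells overexpressing human LULL1; score merges per-feature 667 nm fluorescence with signal-to-noise.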 Conditions: small-molecule microarray, hLULL1 lysate binding, 635 nm fluorescence; higher = more signal.
The nature of assay [6]: optical density change of DRC41 E. coli – strain DRC41, OD650, 24 h, E. coli filamentation project, primary screen (AID 1093).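 Also: MC1000 strain lacking acrAB efflux and sulA so SOS filamentation is blocked; test concentration not given here.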 Conditions: E. coli DRC41 growth, higher = more signal, called active from +8 up or from −8 down.
Assay [7] can be described thus: probe aLefty2 binding to arrayed compounds – biochemical, biotinylated probe, 635/667 nm fluorescence, primary screen (AID 1094).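 Also: score merges spot fluorescence near 667 nm with spot signal-to-noise ratio.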 Particulars: small-molecule microarray, higher = more signal.
Assay [8] has as its system Noggin (protein binding on small-molecule microarray). Briefly: small molecules binding Noggin protein – biochemical, 635/667 nm fluorescence, primary screen (AID 1095).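 Also: score merges 667 nm feature fluorescence with signal to noise over triplicate slides.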 Conditions: 635 nm fluorescence, higher = more signal.
For assay [9], the target named is Neurogenic locus notch homolog protein 3 (Homo sapiens) (UniProt Q9UM47). Description: small molecules binding NOTCH3 protein – biochemical, 635/667 nm fluorescence, primary screen (AID 1096). Particulars: small-molecule microarray, 635 nm fluorescence, higher = more signal.
A short description of assay [10]: probe aEGFR binding to arrayed compounds – biochemical, biotinylated probe, 635/667 nm fluorescence, primary screen (AID 1097).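 Also: probe is a biotinylated anti-EGFR antibody binding compounds printed on slides; score combines fluorescence near 667 nm and signal to noise of each spot.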 Particulars: small-molecule microarray, higher = more signal.

Calls of active or inactive are those of the source.

Chain of Neurogenic locus notch homolog protein 3 (Homo sapiens) (Q9UM47 whole entry, looked up): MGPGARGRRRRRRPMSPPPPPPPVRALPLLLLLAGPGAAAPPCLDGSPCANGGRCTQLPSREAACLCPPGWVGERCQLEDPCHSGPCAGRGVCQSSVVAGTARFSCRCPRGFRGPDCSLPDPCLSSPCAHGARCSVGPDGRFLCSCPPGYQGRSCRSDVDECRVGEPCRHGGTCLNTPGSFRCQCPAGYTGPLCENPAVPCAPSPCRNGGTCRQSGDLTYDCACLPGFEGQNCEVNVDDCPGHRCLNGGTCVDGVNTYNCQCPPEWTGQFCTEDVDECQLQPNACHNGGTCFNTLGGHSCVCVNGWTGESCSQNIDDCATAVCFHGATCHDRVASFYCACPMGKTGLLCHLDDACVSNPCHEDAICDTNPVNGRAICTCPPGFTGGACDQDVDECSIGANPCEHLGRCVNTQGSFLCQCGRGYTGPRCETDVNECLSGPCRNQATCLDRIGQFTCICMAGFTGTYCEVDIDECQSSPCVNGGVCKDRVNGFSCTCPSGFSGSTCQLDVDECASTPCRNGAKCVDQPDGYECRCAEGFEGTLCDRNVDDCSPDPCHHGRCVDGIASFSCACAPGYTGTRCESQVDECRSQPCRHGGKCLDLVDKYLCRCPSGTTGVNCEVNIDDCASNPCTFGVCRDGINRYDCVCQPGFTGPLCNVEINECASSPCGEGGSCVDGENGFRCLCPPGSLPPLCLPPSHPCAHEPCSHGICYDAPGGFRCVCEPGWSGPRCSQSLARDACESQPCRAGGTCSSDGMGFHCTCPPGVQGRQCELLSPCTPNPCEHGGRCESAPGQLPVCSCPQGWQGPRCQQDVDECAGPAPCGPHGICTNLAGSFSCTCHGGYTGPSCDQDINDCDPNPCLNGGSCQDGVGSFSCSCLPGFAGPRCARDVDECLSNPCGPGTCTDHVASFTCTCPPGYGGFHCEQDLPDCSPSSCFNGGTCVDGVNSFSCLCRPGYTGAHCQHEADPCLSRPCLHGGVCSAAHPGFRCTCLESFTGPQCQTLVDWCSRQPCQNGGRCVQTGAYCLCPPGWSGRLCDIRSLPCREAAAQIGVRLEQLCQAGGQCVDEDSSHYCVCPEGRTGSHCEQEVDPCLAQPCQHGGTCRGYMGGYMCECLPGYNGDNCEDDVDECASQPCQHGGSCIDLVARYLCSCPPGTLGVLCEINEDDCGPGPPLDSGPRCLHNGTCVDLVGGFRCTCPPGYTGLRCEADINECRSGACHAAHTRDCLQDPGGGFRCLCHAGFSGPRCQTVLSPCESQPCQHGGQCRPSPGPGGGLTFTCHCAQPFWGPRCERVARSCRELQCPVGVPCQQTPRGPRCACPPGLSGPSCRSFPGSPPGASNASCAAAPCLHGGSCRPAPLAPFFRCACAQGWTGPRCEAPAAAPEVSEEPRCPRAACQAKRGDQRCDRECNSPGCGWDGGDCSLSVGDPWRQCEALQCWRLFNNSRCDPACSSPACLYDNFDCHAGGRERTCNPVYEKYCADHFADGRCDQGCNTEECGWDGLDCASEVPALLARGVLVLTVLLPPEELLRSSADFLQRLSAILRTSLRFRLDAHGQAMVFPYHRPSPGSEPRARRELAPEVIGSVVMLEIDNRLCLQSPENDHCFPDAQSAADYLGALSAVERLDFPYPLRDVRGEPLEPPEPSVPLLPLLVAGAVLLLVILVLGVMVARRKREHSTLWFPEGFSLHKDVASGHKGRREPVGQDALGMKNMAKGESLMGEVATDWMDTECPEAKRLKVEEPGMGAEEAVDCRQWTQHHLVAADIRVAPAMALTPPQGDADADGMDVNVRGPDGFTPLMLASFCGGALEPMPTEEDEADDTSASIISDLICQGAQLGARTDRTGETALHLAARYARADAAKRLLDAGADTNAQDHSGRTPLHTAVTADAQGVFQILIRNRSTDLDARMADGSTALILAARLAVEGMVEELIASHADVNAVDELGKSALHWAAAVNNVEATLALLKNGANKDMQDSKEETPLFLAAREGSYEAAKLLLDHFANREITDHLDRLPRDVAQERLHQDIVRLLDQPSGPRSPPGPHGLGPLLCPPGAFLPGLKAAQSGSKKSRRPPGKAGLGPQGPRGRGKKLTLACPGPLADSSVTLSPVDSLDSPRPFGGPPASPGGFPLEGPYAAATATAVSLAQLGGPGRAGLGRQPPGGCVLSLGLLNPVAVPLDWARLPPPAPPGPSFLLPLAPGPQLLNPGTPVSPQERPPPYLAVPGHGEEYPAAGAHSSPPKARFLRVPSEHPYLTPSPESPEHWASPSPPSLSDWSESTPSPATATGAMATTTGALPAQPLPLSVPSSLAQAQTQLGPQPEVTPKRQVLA
Chain of Torsin-1A-interacting protein 2 (Homo sapiens) (Q8NFQ8 whole entry, looked up): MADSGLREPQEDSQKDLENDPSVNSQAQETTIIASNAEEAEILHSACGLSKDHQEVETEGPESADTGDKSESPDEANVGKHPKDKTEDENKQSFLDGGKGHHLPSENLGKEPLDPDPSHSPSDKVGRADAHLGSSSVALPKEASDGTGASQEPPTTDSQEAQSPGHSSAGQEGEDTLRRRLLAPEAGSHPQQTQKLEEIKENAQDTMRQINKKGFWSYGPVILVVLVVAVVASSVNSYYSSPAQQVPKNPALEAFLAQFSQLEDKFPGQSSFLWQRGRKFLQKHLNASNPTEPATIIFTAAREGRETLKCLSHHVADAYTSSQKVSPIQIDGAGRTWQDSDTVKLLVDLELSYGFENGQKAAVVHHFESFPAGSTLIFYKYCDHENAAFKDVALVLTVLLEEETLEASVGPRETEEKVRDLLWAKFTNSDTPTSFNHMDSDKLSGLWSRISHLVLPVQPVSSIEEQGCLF

With `CCc1cc2c(nc1CC)CCN(CCC(C)=NOC(C)CN1CCCc3nc(C)c(C)cc31)C2` (stereo not given), the composite z-score turned out to be 1.37 in assay [1]; 1.41 in assay [5]; 0.696 in assay [7]; 1.13 in assay [8]; 0.986 in assay [9]; 0.391 in [10]. Also, the z-score in assay [2] is -2.1 (inactive); in [3], -1.74 (inactive); in assay [4] it was -1.28 (inactive); in assay [6], 0.517 (inactive).

Consider `CC(C)OC(=O)C=C1C[C@@H](c2ccc(C#N)cc2)O[C@@H](c2ccc(C#N)cc2)O1`, for which the composite z-score in assay [1] came out at 1.55; in [5], 3.36; in [7], 0.314; in assay [8], 0.747; in assay [9], 1.06; in assay [10], 0.11. The z-score in assay [2] is 0.149 (inactive); in [3], -2.93 (inactive); in [4] it was 1.01 (inactive); in [6], 0.554 (inactive).

As to `C[C@@H]1CCC2C(=O)N(Cc3ccccc3)C[C@@H](O)CN2[C@H]1c1ccc(Br)cc1` (stereo not given in full), the composite z-score is 1.39 in [1]; 1.5 in assay [5]; -0.23 in assay [7]; 0.542 in assay [8]; 0.158 in assay [9]; -0.115 in assay [10]. In addition, the z-score in assay [2] was -1.91 (inactive); in assay [3], -3.75 (inactive); in assay [4], -0.26 (inactive); in assay [6], 0.369 (inactive).

As to `COC(=O)[C@@H]1CC[C@H](C)[C@@H](c2ccc(C)cc2)N1C(=O)c1ccc(C=NOC[C@@H](O)COCc2ccco2)cc1`, the composite z-score was -2.07 in assay [1]; -1.69 in assay [5]; 0.0179 in [7]; -1.01 in assay [8]; -3.12 in [9]; -0.0868 in assay [10]. The z-score in [2] was -1.45 (inactive); in assay [3], 0.165 (inactive); in assay [4], -0.71 (inactive); in [6], 1.47 (inactive).

On to `CCN1C(=O)[C@H]2[C@H]3[C@H](O)C=CC(=O)[C@@H]3CC[C@H]2C1=O`, for which the composite z-score in [1] is -0.777; in assay [5], 0.0819; in [7], -0.0961; in assay [8], 0.701; in assay [9], 0.705; in assay [10] it was -0.094. Also, the z-score in assay [2] is 0.0131 (inactive); in assay [3], -0.373 (inactive); in assay [4], -0.624 (inactive); in assay [6], 0.255 (inactive).

With `CC(=O)C[C@H](O)[C@@H](NC(=O)OC(C)(C)C)C(C)C`, the composite z-score was -0.402 in assay [1]; -1.18 in assay [5]; -0.214 in assay [7]; -0.198 in assay [8]; -0.0052 in assay [9]; -0.171 in assay [10]. Besides, the z-score was -0.498 (inactive) in assay [2], -0.644 (inactive) in assay [3], 0.0836 (inactive) in assay [4] and -0.972 (inactive) in [6].

Take `CCCCCN1CC=CC23O[C@@H]4C=CCOC(=O)[C@@H]4[C@H]2C(=O)N(C(CO)C(C)C)[C@@H]3C1=O` (stereo not given in full): the composite z-score in assay [1] was -0.266; in assay [5] it was -1.52; in assay [7], -0.166; in [8] it was -0.433; in [9], 0.247; in assay [10], -0.234. For the same molecule, the z-score in assay [2] was 0.403 (inactive); in [3], 0.195 (inactive); in assay [4] it was 0.972 (inactive); in [6], 0.869 (inactive).

Consider `CO[C@@H]1COC(=O)CC=C[C@@H](C)[C@@H]2C=C[C@H](O)[C@@H](COC(=O)CCC[C@H]1C)O2`, for which the composite z-score in assay [1] was 1.43; in [5] it was -1.78; in assay [7], -0.075; in assay [8], 1.65; in [9], -0.076; in [10], -0.15. Further, the z-score in assay [2] is -0.199 (inactive); in [3], 0.498 (inactive); in assay [4], -0.181 (inactive); in assay [6] it was 0.206 (inactive).

On to `C#CCCCON=C1C[C@@H](O)[C@@H](O)[C@@H]2[C@@H]3C(=O)N(CCC(=O)OCC)C(=O)[C@@H]3CC[C@@H]12`, for which the composite z-score was -0.683 in assay [1]; 0.654 in assay [5]; 0.706 in assay [7]; -1.1 in assay [8]; -1.01 in [9]; -0.152 in assay [10]. In addition, the z-score in assay [2] is -0.969 (inactive); in [3] it was 0.068 (inactive); in assay [4] it was -0.664 (inactive); in [6], 0.827 (inactive).

For `C=CCN1C(=O)[C@]2(O[C@H](CCn3cc(CCO)nn3)[C@@H]([Si](C)(C)c3ccc(OC)cc3)[C@@H]2C)c2cc(N3CCOC3=O)ccc21`, the composite z-score is 1.19 in [1]; 2.79 in [5]; -0.271 in assay [7]; 0.432 in assay [8]; 0.231 in [9]; -0.256 in assay [10]. The z-score in [2] is -0.621 (inactive); in assay [3] it was -0.111 (inactive); in [4] it was -0.0506 (inactive); in [6], -0.342 (inactive).

Regarding `COC(=O)[C@H](C)NC(=O)CCC1CC(OC(=O)NCc2cccc3ccccc23)CC2(CCCC(COC(=O)NCCc3ccc(Cl)cc3)O2)O1` (stereo not given in full), the composite z-score is 1.27 in assay [1]; 1.57 in [5]; -0.145 in assay [7]; 0.328 in assay [8]; 1.13 in [9]; -0.0967 in [10]. The z-score was -0.915 (inactive) in [2], -0.253 (inactive) in [3], 0.511 (inactive) in [4] and 0.129 (inactive) in assay [6].

For `COc1ccc(OC[C@H]2Cc3c(-c4ccccc4)nc4c(c3CO2)CN(CCOc2ccccc2)CC4)cc1`, the composite z-score is 1.53 in [1]; 1.32 in assay [5]; 0.0534 in assay [7]; 0.476 in assay [8]; 1.1 in assay [9]; 0.03 in assay [10]. For the same molecule, the z-score was -0.721 (inactive) in assay [2], -2.44 (inactive) in [3], -0.42 (inactive) in assay [4] and 0.258 (inactive) in [6].

Consider `COc1ccc(-c2ccc3c(n2)CCCN3CC(O)CN2CCCc3nc(C)c(C)cc32)cc1` (stereo not given), for which the composite z-score in assay [1] is 1.43; in [5], 1.13; in assay [7], 0.429; in assay [8], 0.824; in assay [9], 1.1; in assay [10], 0.243. Moreover, the z-score in assay [2] was 0.0222 (inactive); in assay [3], -0.411 (inactive); in assay [4], -1.43 (inactive); in [6] it was 0.682 (inactive).

As to `CC(C)[C@@H](OCc1ccccc1)[C@H](C)C=NO[C@H](C)c1cn([C@H](CO)Cc2ccccc2)nn1`, the composite z-score was 1.55 in [1]; 0.825 in assay [5]; -0.153 in assay [7]; 0.453 in [8]; 0.712 in [9]; -0.0828 in [10]. Moreover, the z-score was -2.33 (inactive) in assay [2], -3.29 (inactive) in assay [3], -1.26 (inactive) in assay [4] and -0.671 (inactive) in assay [6].

`CCN1C(=O)[C@H]2[C@H]3[C@H](O)[C@H](O)CC(=NO[C@@H]4O[C@H](CO)[C@@H](O)[C@H](O)[C@H]4O)[C@@H]3CC[C@H]2C1=O`: the composite z-score in assay [1] was -0.685; in assay [5], -1.12; in [7] it was -0.132; in assay [8], -0.103; in assay [9] it was -0.389; in assay [10], -0.19. Also, the z-score was -0.58 (inactive) in [2], -0.599 (inactive) in assay [3], -0.849 (inactive) in [4] and 0.103 (inactive) in [6].

On to `CCOC(=O)CCN1C(=O)[C@H]2[C@H]3[C@H](O)[C@H](O)CC(=NOCc4ccccc4)[C@@H]3CC[C@H]2C1=O`, for which the composite z-score was 0.454 in [1]; 0.175 in assay [5]; -0.147 in assay [7]; 0.676 in assay [8]; 1 in assay [9]; -0.0597 in assay [10]. Further, the z-score in [2] was -0.14 (inactive); in [3], 0.116 (inactive); in assay [4] it was -0.664 (inactive); in assay [6] it was -0.961 (inactive).

In the case of `CCCCCN1CC=CC23O[C@@H]4C=CCOC(=O)[C@@H]4[C@H]2C(=O)N(CCCCCCO)[C@@H]3C1=O` (stereo not given in full), the composite z-score was -0.0856 in assay [1]; 0.865 in assay [5]; -0.0436 in assay [7]; -1.38 in assay [8]; -0.973 in [9]; -0.254 in assay [10]. The z-score in assay [2] was -0.44 (inactive); in assay [3], -0.183 (inactive); in assay [4] it was -0.291 (inactive); in [6], 0.0293 (inactive).
